IDH1 R132H inh: blocks human mutant IDH1 R132H enzyme | Potency, µM (doses to about 76.6 µM), usual class: inhibitors | hit rate 0.093% among 390,000 | IDH1-R132H enzyme, NADPH consumption, diaphorase/resazurin fluorescence; also: nearly all actives have a fitted effect of over 65% in size
Target sequence (O75874 whole entry R132H, stated change not applied): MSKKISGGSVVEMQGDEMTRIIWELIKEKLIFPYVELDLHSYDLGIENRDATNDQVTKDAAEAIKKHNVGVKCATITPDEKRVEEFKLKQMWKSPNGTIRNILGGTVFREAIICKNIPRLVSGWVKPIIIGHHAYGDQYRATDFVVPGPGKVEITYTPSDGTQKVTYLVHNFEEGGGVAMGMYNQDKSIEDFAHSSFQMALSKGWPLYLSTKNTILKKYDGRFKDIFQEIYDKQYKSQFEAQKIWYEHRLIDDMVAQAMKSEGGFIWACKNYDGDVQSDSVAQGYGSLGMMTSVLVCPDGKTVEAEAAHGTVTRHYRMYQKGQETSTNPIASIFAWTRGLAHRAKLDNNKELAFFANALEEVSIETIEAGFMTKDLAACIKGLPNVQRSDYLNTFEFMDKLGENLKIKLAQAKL
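IDH1-R132H (0.5 ug/mL) preincubated 30 min with compound, then NADPH (0.016 mM) and alpha-KG (2 mM) added; 80 min at RT, pH 7.5. Remaining NADPH coupled via diaphorase/resazurin to fluorescence (540/590 nm); concentration-response curves normalized to no-enzyme control.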
rTrxR1 inhibitor: inhibitors of rat thioredoxin reductase 1; O89049; recombinant rTrxR1, NADPH fluorescence consumption, selenite substrate; Potency, µM (titrated, usually from 114 µM), actives largely listed as inhibitors; hit rate 1% among 390,000; AID 588453; also: nearly all actives have a fitted effect of over 65% in size
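Rat TrxR1 (90 nM in the dispensed reagent) was pre-reduced with 400 uM NADPH for 5 min at room temperature, then incubated with compound for 15 min. After 400 uM selenite was added, NADPH fluorescence (Ex 340/Em 450 nm) was followed for 8 min.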
PLK1 PBD inh: PLK1 (human) polo-box domain binding inhibition. Potency, µM, hits mostly inhibitors. P53350. Plk1 PBD binding of FITC phosphopeptide, fluorescence polarization. hit rate 2.8% among 360,000; also: series mostly up to about 57 µM; nearly all actives have a fitted effect of over 65% in size
VDR inh: inhibitors of human vitamin D receptor; P11473; VDR-SRC2-3 peptide fluorescence polarization, 2 h; Potency, µM, most hits filed as inhibitors; hit rate 0.93% among 400,000
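Fluorescence polarization assay measuring small-molecule disruption of VDR binding to the coregulator peptide SRC2-3. Compounds were pin-transferred (23 nl) into the reagent mix and incubated 2 h at room temperature before reading.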
Sfp inh: inhibitors of Bacillus subtilis Sfp phosphopantetheinyl transferase; Biochemical Sfp PPTase activity, qHTS; Potency, µM, hits mostly inhibitors; AID 1490; hit rate 3.5% among 310,000; Q9F4F7;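 also: the enzyme is Sfp with the accession as filed and its product quenches rhodamine fluorescence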
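Step 1, compound plus 15 nM Sfp-PPTase, 15 min, room temperature. Step 2, add rhodamine-CoA (5 uM) and BHQ-2-YbbR (12.5 uM). Step 3, read 525/598 nm fluorescence at 0 and 30 min.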
TrxR1 substrate: substrates of rat thioredoxin reductase 1 | AID 588456 | O89049 | Potency, µM (series often up to 114 µM) | hit rate 0.01% among 390,000 | purified TrxR1 substrate turnover, NADPH consumption readout; also: nearly all actives have a fitted effect of over 50% in size
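Rat TrxR1, dispensed at 90 nM, was prereduced with 400 uM NADPH (final) for 5 min at ~22 deg C, then incubated with compound 15 min before 400 uM selenite. A first-read NADPH fluorescence drop versus no-compound background flagged substrates.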
Numbers stand for hits; - = inactive; ? = inconclusive; . = no result given; ! = not confirmed by another sample; [ ] = dose if it differs, or a comment. Shown are actives, neighbours in structure and some others; about 5.2% of the full set was active somewhere. Calls follow the shape of the dose curve; as a rule, active = well fitted curve in the direction sought with a large enough effect; inconclusive = small, poorly fitted or top-dose-only effect, or another doubt; inactive = no such curve, though single readings can be large; an effect the other way counts as inactive or inconclusive.

SMILES	IDH1 R132H inh	rTrxR1 inhibitor	PLK1 PBD inh	VDR inh	Sfp inh	TrxR1 substrate
CN1C(=O)C2(c3ccccc31)C1CCCC=C1C(C#N)=C(N)C2(C#N)C#N (stereo not drawn)	-	?	-	-	13µM	-
O=C1COCCN1	.	-	.	-	-	-
OCCN1CCN(C(=S)c2ccc(Cl)c(Cl)c2)CC1	-	-	4.74µM	22.4µM	3.16µM	-
C=CCN1C(=O)C(O)(CC(=O)c2ccc(OC)cc2OC)c2cc(Br)ccc21 (stereo not drawn)	-	-	8.4µM	-	-	-
Cc1ccccc1/C=N/Nc1ccnc2cc(Cl)ccc12	-	-	-	-	-	-
CCCOc1ccccc1C(=O)N(Cc1ccco1)C1CCS(=O)(=O)C1 (stereo not drawn)	-	-	30µM	-	-	-
COc1ccc2[nH]c(=O)c(CNc3ccccc3C)cc2c1	-	?	?	?	22.4µM	-
COC(=O)c1ccc(-n2c(CCC(=O)O)ccc2-c2ccc(C)cc2)cc1	-	45µM	-	?	-	-
COc1cc(Nc2nc(SCc3cccc(Cl)c3)nc3ccccc23)cc(OC)c1	-	-	.	-	.	-
CNC(=O)C1CC(=O)N(c2ccc(OCC(=O)Nc3ccc(F)cc3)cc2)C1 (stereo not drawn)	-	-	27µM	-	.	-
Cc1ccc(N(CC(=O)NCCc2ccc(Cl)cc2)S(=O)(=O)N(C)C)cc1	-	-	.	-	.	-
COc1ccc2nc(N3CCCCC3)c(C#N)cc2c1	-	-	-	-	79µM	-
CCCc1ccc(S(=O)(=O)N2CCN(Cc3ccco3)CC2)cc1	-	-	-	-	-	-
COc1ccc(NC(=O)c2cccc(N3C(=O)C4C5C=CC(C5)C4C3=O)c2)c(OC)c1 (stereo not drawn)	-	-	-	-	-	-
O=C1N/C(=N/O)S/C1=C/c1cccnc1	-	-	24µM	-	?	-
Cc1nn(-c2ccccc2)c(NC(=O)NS(=O)(=O)c2ccc(Cl)cc2)c1C#N	.	.	.	-	-	.
O=C1CC(N(O)c2ccccc2)C(=O)N1c1ccc(Cl)c(Cl)c1 (stereo not drawn)	-	-	-	-	-	-
Cc1ccc(N2C(=O)CCSC23C(=O)N(Cc2ccc(F)cc2)c2ccccc23)cc1 (stereo not drawn)	?	-	.	-	.	-
CC1CCN(c2nc(-c3ccco3)c3c(c2C#N)CC(C)(C)OC3)CC1	-	8.9µM	?	50µM	14µM	-
C[C@H]1CN([C@@H](C)CO)C(=O)CCCn2nncc2CO[C@@H]1CN(C)C(=O)Nc1ccc2c(c1)OCO2	-	.	5.3µM	.	.	.
CCOc1ccc(CCNS(=O)(=O)c2c(C)nc3sc(C)cn3c2=O)cc1OCC	-	-	.	-	.	-
Cc1cc2nc(CS)[nH]c2cc1C	-	-[2.29 µM]	?	?	40µM	-[2.29 µM]
O=C(Nc1cccc2nsnc12)c1ccc(-c2ccc(Br)cc2)o1	-	?	-	?	39.8µM	-
COc1ccc(CN2C(=O)c3cccnc3C2=O)cc1S(=O)(=O)N(C)Cc1ccco1	-	-	-	-	-	-
CC(C)c1ccc(NC2CCCN(C(=O)c3cc(C(C)C)nc(N)n3)C2)cc1 (stereo not drawn)	-	-	27µM	-	-	-
SMILES	IDH1 R132H inh	rTrxR1 inhibitor	PLK1 PBD inh	VDR inh	Sfp inh	TrxR1 substrate
Cc1ccc(NC(=O)c2ccc3ncsc3c2)cc1S(=O)(=O)N(C)C	.	.	.	.	56µM	.
O=C1NC(=S)S/C1=C/c1ccc(OC(=O)c2ccco2)cc1	-	-	?	-	-	-
Cc1ccccc1Oc1ccc2c(c1)[C@@H]1C[C@H](N(C)C(=O)c3ccc(C#N)cc3)[C@H]([C@H](C)O)C(=O)N1CC2	-	-	-	-	.	-
COc1ccc(N(C(=O)c2snc(C(N)=O)c2N)C(C(=O)NCc2ccccc2)c2ccc(O)cc2)cc1 (stereo not drawn)	-	-	-	-	-	-
CC(=O)c1ccc(N2C(=O)C3C(C2=O)C(C(=O)c2ccc(Cl)cc2)N2CCCC32)cc1 (stereo not drawn)	-	?	11µM	-	22µM	-
CCOC(=O)c1c(NC(=O)c2noc(C)c2[N+](=O)[O-])sc(C(C)=O)c1C	-	?	24µM	-	-	-
CN1/C(=C\C(=O)Nc2ccc(Cl)cc2)C(C)(C)c2ccccc21	-	-	-	-	-	-
CCOC(=O)c1c(-c2ccc(OC)cc2)csc1NC(=O)CNCc1ccco1	-	-	-	-	-	-
CCOC(=O)C1C(c2cc(OC)c(OC)c(OC)c2)NC(=S)NC1(O)C(F)(F)F (stereo not drawn)	-	-	-	-	79µM	-
COc1ccc(C2c3c(oc4ccccc4c3=O)C(=O)N2Cc2ccncc2)cc1 (stereo not drawn)	.	.	.	.	-	.
O=C(CNCc1ccccn1)Nc1cc(S(=O)(=O)N2CCCCC2)ccc1Cl	-	-	-	-	-	-
Cc1ccccc1-c1nc(Nc2ccncc2)c2ccccc2n1	.	.	.	-	-	.
CCCCCCCCCCC(CO)CCCCCCCC (stereo not drawn)	.	.	.	-	-	.
O=C(COC(=O)c1cccc([N+](=O)[O-])c1)NCC1CCCO1 (stereo not drawn)	-	-	27µM	-	-	-
COc1ccc(C2Nc3ccc(NC(C)=O)cc3C(=O)N2Cc2ccccc2)cc1COc1ccc(NC(C)=O)cc1 (stereo not drawn)	.	-	.	-	.	-
Cc1ccc(C(=O)CCS(=O)(=O)c2ccc(F)cc2)cc1	-	1.1µM	9.5µM	25µM	-	-
Cc1cc(C(=O)c2ccc(C(C)(C)C)cc2)c(NC(=O)CCl)s1	-	-	-	-	-	-
CCOC(=O)c1c(-c2ccc(C)cc2)csc1NC(=O)CCN1CC(C)OC(C)C1 (stereo not drawn)	-	-	-	-	16µM	-
CN(Cc1ccc(O)cc1)C1CCCCC1	-	-	-	-	-	-
O=S(=O)(c1ccc2nc(N3CCN(c4ccc(F)cc4)CC3)ccc2c1)N1CCCCC1	-	-	-	-	79µM	-
CCCCCCCCCCCCCCCC[n+]1ccc(/C=N/O)cc1	-	?	-	-	32µM	-
COc1cccc(-n2c(C)nc3c(cnn3-c3ccc(Cl)cc3)c2=O)c1	-	-[11.4 µM]	21.2µM	-	-	-[11.4 µM]
CCCCCCCCc1nnc(N)s1	-	-	-	-	-	-
C=CCNC(=S)Nc1cccc2ccccc12	-	-	-	-	79.4µM	-
COc1ccccc1CNc1nc(-c2ccoc2)nc2ccccc12	.	.	.	?	-	.
SMILES	IDH1 R132H inh	rTrxR1 inhibitor	PLK1 PBD inh	VDR inh	Sfp inh	TrxR1 substrate
COc1ccc(C(=O)CN2CCN(CCN3C(=O)c4cccc5cccc(c45)C3=O)CC2)cc1	-	-	18.9µM	?	.	-
Cc1ccc(-c2cn3c(n2)sc2cc(C(=O)NCCCc4ccccc4)ccc23)c(C)c1	-	-	.	-	.	-
CCC(=O)Nc1ccc(CC)cc1-c1nc2ccccc2n(CC(=O)Nc2cccc(OC)c2)c1=O	-	-	.	-	.	-
Cc1noc(C)c1COc1ccc(C(=O)Nc2ncccc2O)cc1	-	-	-	-	.	-
O=C(COC(=O)C1CCN(c2ccc(C(F)(F)F)cn2)CC1)c1ccccc1	-	-	-	-	.	-
COc1cccc(NS(=O)(=O)c2ccc3[nH]cc(C(=O)NC4CCCCC4)c(=O)c3c2)c1	-	-	.	-	.	-
